Source: PubChem (several laboratories)
TLR4 MyD88 comp: inhibitors of TLR4-MyD88 association in cells, primary screen, cell-based, HeLa CL3-4, BLA complementation, FRET ratio | hit rate 0.18% among 200,000 | inhibition, % at 8.4 µM | Toll-like receptor 4 (Homo sapiens) + Myeloid differentiation primary response protein … | AID 861, 2007 | HeLa CL3-4 TLR4/MyD88 BLA complementation; in the data active = inhibition above about 25%;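 note: 0% = vehicle and 100% = reference inhibitor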
NOD2-RIPK2 inh: NOD2-RIPK2 binding disruptors in cells, primary screen, fluorescence, CHO cells, BLA complementation; CCF4 ratio; inhibition, % at 4.98 µM; hit rate 0.38% among 360,000; AID 624267, 2012; in the data active = inhibition above about 21%;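 note: 0% = vehicle only and 100% = reference blocker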
Myeloid diff 2: induction of myeloid progenitor differentiation, primary screen, cell-based, flow cytometry, MLPCN library; ER-HoxA9 myeloid progenitors, lysozyme-GFP differentiation; calls only at 10 µM; hit rate 1% among 360,000; AID 624256, 2012;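 active = normalized GFP-positive differentiation at or above the plate's own cutoff, the solvent-only control mean plus 3 SD; inconclusive = no clear call, values can overlap the other calls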;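 note: cells exposed to compound for four days before flow analysis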
TLR9-MyD88 inh: inhibitors of TLR9-MyD88 association in cells, primary screen, cell-based, CHO, BLA complementation, fluorescence; Toll-like receptor 9 (Homo sapiens) + Myeloid differentiation primary response protein …; CCF4 FRET ratio; inhibition, % at 4.98 µM; hit rate 0.21% among 340,000; AID 504734, 2011;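 active = inhibition above the mean over all tested compounds plus 3 SD, cut at about 21% in these data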;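 note: 0% = DMSO only wells and 100% = clavulanate BLA inhibitor control wells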
Target sequence (Q99836 whole entry, looked up): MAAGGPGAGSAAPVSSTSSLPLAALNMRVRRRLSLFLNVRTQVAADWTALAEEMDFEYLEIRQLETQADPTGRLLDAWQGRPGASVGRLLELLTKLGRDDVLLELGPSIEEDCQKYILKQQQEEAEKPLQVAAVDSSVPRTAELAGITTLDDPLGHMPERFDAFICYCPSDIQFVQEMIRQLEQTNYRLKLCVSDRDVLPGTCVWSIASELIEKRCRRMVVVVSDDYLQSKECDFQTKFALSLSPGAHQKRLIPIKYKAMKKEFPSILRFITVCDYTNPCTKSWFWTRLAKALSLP
Target sequence (Q9NR96 whole entry, looked up): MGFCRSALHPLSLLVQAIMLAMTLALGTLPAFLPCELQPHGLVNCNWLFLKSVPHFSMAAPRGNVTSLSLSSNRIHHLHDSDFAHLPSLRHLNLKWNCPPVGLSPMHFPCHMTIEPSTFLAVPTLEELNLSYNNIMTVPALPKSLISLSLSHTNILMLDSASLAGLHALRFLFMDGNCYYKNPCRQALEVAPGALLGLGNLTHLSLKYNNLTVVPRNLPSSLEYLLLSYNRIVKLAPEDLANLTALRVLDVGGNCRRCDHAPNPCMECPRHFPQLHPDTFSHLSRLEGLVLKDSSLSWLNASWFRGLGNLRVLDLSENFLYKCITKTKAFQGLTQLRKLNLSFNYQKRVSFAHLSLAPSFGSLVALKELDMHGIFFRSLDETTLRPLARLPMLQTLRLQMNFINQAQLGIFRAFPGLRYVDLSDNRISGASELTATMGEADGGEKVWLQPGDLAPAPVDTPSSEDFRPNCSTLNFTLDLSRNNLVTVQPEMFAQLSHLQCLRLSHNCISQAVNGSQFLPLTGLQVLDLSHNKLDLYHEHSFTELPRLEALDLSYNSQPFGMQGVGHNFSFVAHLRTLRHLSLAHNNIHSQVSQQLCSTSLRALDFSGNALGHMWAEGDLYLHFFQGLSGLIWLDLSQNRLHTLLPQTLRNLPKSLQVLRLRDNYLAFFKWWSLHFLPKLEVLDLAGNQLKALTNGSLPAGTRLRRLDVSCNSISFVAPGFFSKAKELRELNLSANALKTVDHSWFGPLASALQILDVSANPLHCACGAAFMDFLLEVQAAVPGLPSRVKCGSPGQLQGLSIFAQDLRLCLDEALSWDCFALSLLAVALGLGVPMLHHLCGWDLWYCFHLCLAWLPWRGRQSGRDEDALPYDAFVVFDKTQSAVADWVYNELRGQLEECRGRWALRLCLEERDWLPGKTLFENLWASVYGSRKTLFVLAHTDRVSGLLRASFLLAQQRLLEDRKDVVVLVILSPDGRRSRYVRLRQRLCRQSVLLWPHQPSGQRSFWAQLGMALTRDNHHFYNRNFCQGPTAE
Myeloid diff: inducers of myeloid progenitor differentiation, confirmation, cell-based, GFP/Mac1 flow cytometry, cherry pick 01. ER-HoxA9 myeloid progenitors, GFP/Mac1 double-positive flow. calls only. shares compounds with Myeloid diff 2. hit rate 2% among 2,300;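 active = share of green or green-and-red cells above 9 and 9% in run 1 or 4 and 3% in run 2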
GFP autofluor: counter-screen for myeloid differentiation promoters: compound fluorescence; shares compounds with Myeloid diff 2; ER-HoxA9 myeloid progenitors, no estrogen, GFP autofluorescence flow cytometry; vehicle wells 0%, positive control 100%; fluorescence response, % (no concentration beside the values); hit rate 7.4% among 2,300; AID 651707;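 active = over 5% cells positive for green fluorescent reporter, or over 2% positive for both it and APC stain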;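 note: range taken on the double positive population between DMSO and positive control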
Numbers without * were called inactive; i = inactive; ? = inconclusive; · = no result shown; + = active, no number. Most compounds without a hit are left out; they make up all but 1.5% or so of the library.

SMILES	TLR4 MyD88 comp	NOD2-RIPK2 inh	Myeloid diff 2	TLR9-MyD88 inh	Myeloid diff	GFP autofluor
CNc1cccc(-c2cc(OC)ccc2OC)n1	·	-7	i	·	·	·
Cc1ccc(-c2csc(C(O)c3ccc(F)c(F)c3)n2)cc1C (stereo not given)	·	11	i	·	·	·
O=[N+]([O-])c1cc(-c2ccc(C(=S)N3CCOCC3)o2)ccc1Cl	4	1	+	-12	i	0
CCS(=O)(=O)Nc1ccc(C(=O)OC)cc1	6	1	i	1	·	·
C[C@H](CO)N1C[C@H](C)[C@H](CN(C)S(C)(=O)=O)OCc2cnnn2CCCC1=O	·	1	i	5	·	·
CC(=O)Nc1ccc(N=NN2CCOCC2)cc1	-11	-6	i	0	i	0
Cc1ccc(NC(=O)Cn2cc(C=O)c3ccccc32)cc1	·	3	i	0	·	·
CC(=O)OCC1OC(n2cc(F)c(=O)[nH]c2=O)C(OC(C)=O)C1OC(C)=O (stereo not given)	·	-3	?	-5	·	·
Cc1[nH]c2ccccc2c1-c1nc2ccccc2[nH]1	17	-6	+	9	i	0
Cc1ccc(NC(=S)Nc2cccc3cnccc23)cc1	5	-14	i	2	·	·
C=C(c1cn(C(C)=O)c2ccccc12)c1cn(C(C)=O)c2ccccc12	·	-6	i	-1	i	0
CN(C)c1ccc(C=Cc2cnccn2)cc1	·	15	i	5	·	·
CCOC(=O)N1CCN(C2CC(=O)N(c3ccc(Cl)c(Cl)c3)C2=O)CC1 (stereo not given)	8	-9	i	-4	·	·
O=C(Nc1c2c(nn1-c1ccccc1)CS(=O)(=O)C2)C1CC1	·	-7	i	4	·	·
c1cn2c(NC3CCCCC3)c(-c3ccc(SC4CCCCC4)cc3)nc2cn1	·	3	i	1	·	·
CCOC(=O)N1CCN(c2ccc(Cl)c(Cl)c2)CC1	3	6	+	-2	i	0
COc1cccc(Nc2nc(-c3sc(NC(=O)CC(C)C)nc3C)cs2)c1	-22	7	i	-4	·	·
CCOc1ccc2c(c1)ncn2Cc1ccccc1	7	-9	i	6	·	·
CC(C)[C@H](NS(=O)(=O)c1ccccc1)C(=O)OCC(=O)N1N=C(c2ccc(Cl)cc2)CC1c1ccco1 (stereo not given in full)	-10	5	i	1	i	0
CCC(=O)Nc1ccc2c(c1)OC[C@@H](C)N(Cc1ccccc1F)C[C@@H](C)[C@@H](OC)CN(C)C2=O	·	-1	i	·	·	·
C#CCNC(=O)C[C@@H]1C[C@@]2(C(=O)OC)CC(C)(C)CC=C2N(CCCCCCCC)C1=O	·	11	i	·	·	·
CCCCn1nnnc1C(c1ccccc1)N1CCN(C/C=C/c2ccccc2)CC1 (stereo not given)	·	-7	i	·	·	·
COc1cc(/C=C/C(=O)c2c(O)ccc3c(C)cc(=O)oc23)ccc1O	8	-1	i	2	·	·
CO[C@@H]1CN(C)C(=O)c2ccc(NC(=O)c3ccccc3F)cc2OC[C@@H](C)N(CC2CCOCC2)C[C@@H]1C	·	1	i	·	·	·
COc1ccc(CCC(=O)Nc2ccc(S(=O)(=O)Nc3ncccn3)cc2)cc1	·	2	i	-1	·	·
SMILES	TLR4 MyD88 comp	NOD2-RIPK2 inh	Myeloid diff 2	TLR9-MyD88 inh	Myeloid diff	GFP autofluor
O=C(CSc1nnc(-c2ccccc2Br)o1)N1CCN(C(=O)c2ccco2)CC1	3	5	i	-7	i	0
CSc1ccc(/C=c2\s/c(=C\C(=O)C(C)(C)C)n(CC(=O)NCCC3=CCCCC3)c2=O)cc1	-12	3	i	1	·	·
COc1ccc(-c2c(C(=O)c3ccccc3)[nH]c(N)c2C(=O)NCc2ccccc2)cc1OC	·	-13	i	·	·	·
Nn1cnnc1SC1CCCCC1NS(=O)(=O)c1ccccc1 (stereo not given)	-6	-19	+	3	i	1
Nc1nc(-c2ccccc2)c(CC(=O)O)s1	·	-15	i	-4	·	·
COc1ccc(OC)c(N(CC(=O)O)S(=O)(=O)c2ccc(OC)c(OC)c2)c1	10	4	+	9	i	1
O=C1NC[C@@H](CCCCN2C[C@H](Cc3ccc(O)cc3)N(CCc3ccccc3)C(=O)C2=O)N(CC2CCCCC2)C1=O	·	-5	i	·	·	·
CCNc1nc(SCC(N)=O)nc2sc3c(c12)CCN(C)C3	·	-7	i	2	i	0
CN1/C(=C/C(=S)NC(=O)C2CCC2)C(C)(C)c2ccccc21	17	-7	i	1	i	3
CC(C)NC(=O)C1(C)Cc2c(-c3ccc(N(C)C)cc3)ccnc2O1 (stereo not given)	·	0	i	·	·	·
Cc1ccnc(NC(=O)c2ccc([N+](=O)[O-])o2)c1	7	-1	+	2	i	1
CCN(CC)c1ccc2cc(S(=O)(=O)c3ccc(Cl)cc3)c(=O)oc2c1	-18	-14	i	-21	i	1
Cc1ccc2c(nc3s/c(=C\c4ccc(-c5ccccc5C(=O)O)o4)c(=O)n32)c1C	·	-7	i	4	i	13*
CC(=O)c1c(C)[nH]c(C(=O)/C(C#N)=C/c2cccc(C)c2)c1C	·	-6	i	2	·	·
O=CNc1cc(-c2ccccc2)cn2c(-c3ccc(F)c(Cl)c3)cnc12	·	-9	i	·	·	·
N#CC1=C(N)Oc2n[nH]c(-c3ccccn3)c2C1c1c(F)cccc1Cl (stereo not given)	-4	-8	i	-2	i	0
CCN(CC)CCN1C(=O)C(=O)/C(=C(/O)c2ccc(OC)cc2)C1c1ccco1 (stereo not given)	13	-6	i	0	·	·
CCC(COC)NCc1cn(-c2ccc(OC)cc2)nc1-c1cccc(F)c1 (stereo not given)	5	-9	+	1	i	0
CC(=O)Nc1ccc(S(=O)(=O)N(C)C2CCN(C)CC2)cc1	·	8	i	-4	·	·
CN(Cc1nc(-c2cnccn2)no1)C1CC(C)(C)NC(C)(C)C1	-1	-7	i	3	i	0
CCOC(=O)[C@]12CCCC=C1N(Cc1ccco1)C(=O)[C@H](CC(=O)NCCc1ccccc1OC)C2	·	-9	i	·	·	·
O=c1c2c(nc3nc(CCc4ccccc4)[nH]n13)CCC2	-8	0	+	-9	i	0
